Results filed as inconclusive are left out. Where a call stands in place of a potency, no number is given. Calls of active or inactive are those of the source. The call rests on the fitted dose curve; in most records, active means well fitted curve in the direction sought with a large enough effect; inconclusive means small, poorly fitted or top-dose-only effect, or another doubt; inactive means no such curve, though single readings can be large; an effect the other way counts as inactive or inconclusive. Numbered stars: 1 amine (or outer) side, 2 acyl side, 3 side chain; on linkers, the order of the positions; unused ones are H or OH. Square brackets hold non-standard residues; d marks the D form. Peptide text beside a SMILES is read from it. * marks the point of attachment. Dolaproine = CO[C@@H]([C@@H]1CCCN1)[C@@H](C)C(=O)O; Dil = CC[C@H](C)[C@H](NC)[C@@H](CC(=O)O)OC; X5 = O=C([C@@H](CC(O)CCl)O[*:1])[*:2]; Doe = c1ccc(C[C@H](N*)c2nccs2)cc1; aIle = CC[C@@H](C)[C@H](N)C(=O)O; NMeV = CN[C@H](C(=O)O)C(C)C; NMeA = CN[C@@H](C)C(=O)O; Aib = CC(C)(N)C(=O)O; βAla = NCCC(=O)O
Assays:
[1] = molecular target: Aldehyde dehydrogenase, mitochondrial (Homo sapiens) (UniProt P05091); assay: qHTS for Inhibitors of the Aldehyde Dehydrogenase Family (ALDH2) Primary screen (AID 2061308); further: nearly all actives have a fitted effect of over 55% in size
[2] = molecular target: Retinaldehyde dehydrogenase 3 (Homo sapiens) (UniProt P47895); assay: qHTS for Inhibitors of the Aldehyde Dehydrogenase Family (ALDH1A3) Primary screen (AID 2061315)

| SMILES | Potency [1] | Potency [2] |
| --- | --- | --- |
| CO[C@H]1[C@H](O)[C@H](O[C@H]2CC[C@]3(C=O)C4CC[C@]5(C)[C@H](C6=CC(=O)OC6)CC[C@]5(O)C4CC[C@@H]3C2)O[C@@H](C)[C@@H]1O (some centres not stated) | inactive | inactive |
| CCOc1ccc(CCNC(=O)c2cc3ccccc3n2CCN2CCOCC2)cc1OCC | inactive | inactive |
| CC(=O)O[C@H]1C[C@]2(O)[C@@H]3CC[C@@H]4C[C@@H](O)CC[C@]4(C)[C@H]3CC[C@]2(C)[C@H]1c1ccc(=O)oc1 | inactive | inactive |
| Cc1cc(-c2nnc3n2CCCCC3)c(C)n1-c1ccc(Cl)cc1 | inactive | inactive |
| N#Cc1ccc(NC(=O)Nc2nnc(-c3ccncc3)s2)cc1Cl | inactive | inactive |
| CC1=CC2/C=C(\C)CCC(O)C(O)/C=C/C(=O)OC23C(=O)NC(CC(C)C)C3C1C (configuration not stated) | inactive | inactive |
| CC[C@H]1C2CC3[C@@H]4N(C)c5ccccc5[C@]45C[C@@H]([C@H]2[C@H]5O)N3[C@H]1O | inactive | inactive |
| C[C@@H]1O[C@@H](O[C@H]2CC[C@@]3(C)C(CC[C@@H]4C3CC[C@]3(C)[C@@H](C5=CC(=O)OC5)CC[C@]43O)C2)[C@H](O[C@@H]2O[C@H](CO)[C@@H](O)[C@H](O)[C@H]2O)[C@H](O)[C@H]1O (some centres not stated) | inactive | inactive |
| CC1=C(C(=O)Nc2nccs2)C(c2ccccc2Br)N=C(Nc2nc3ccccc3o2)N1 (configuration not stated) | inactive | inactive |
| Cc1sc2c(c1C)C(c1ccc(Cl)cc1)=N[C@@H](CC(=O)Nc1ccc(O)cc1)c1nnc(C)n1-2 | inactive | inactive |
| C[C@@H]1O[C@@H](O[C@H]2CC[C@@]3(C)C(CC[C@@H]4C3CC[C@]3(C)[C@@H](C5=CC(=O)OC5)CC[C@]43O)C2)[C@H](O)[C@H](O)[C@H]1O (some centres not stated) | inactive | inactive |
| CC[C@H]1C2CC3[C@@H]4N(C)c5ccccc5[C@]45C[C@@H]([C@H]2[C@H]5O)N3[C@@H]1O | inactive | inactive |
| COC1CC(O[C@H]2CC[C@]3(C=O)C4CC[C@]5(C)[C@@H](C6=CC(=O)OC6)CC[C@]5(O)[C@@H]4CC[C@]3(O)C2)OC(C)C1O[C@@H]1O[C@H](CO)[C@@H](O)[C@H](O)[C@H]1O (some centres not stated) | inactive | inactive |
| C/C=C(\C)C(=O)O[C@H]1CC2C(=C1C)[C@H]1OC(=O)[C@](C)(O)[C@]1(O)[C@H](OC(=O)CCC)C[C@@]2(C)OC(C)=O (some centres not stated) | inactive | inactive |
| CC(C)[C@H]1OC(=O)[C@H](Cc2ccccc2)N(C)C(=O)[C@@H](C(C)C)OC(=O)[C@H](Cc2ccccc2)N(C)C(=O)[C@@H](C(C)C)OC(=O)[C@H](Cc2ccccc2)N(C)C1=O | inactive | inactive |
| S=P(c1ccccc1)(c1ccccc1)c1c[n+](Cc2ccccc2)c2ccccn12 | inactive | inactive |

| SMILES | Potency [1] | Potency [2] |
| --- | --- | --- |
| COc1cccc(CNc2ccc(C(=O)Nc3nccs3)cc2)c1O | inactive | inactive |
| CC[C@H](C)[C@@H]([C@@H](CC(=O)N1CCC[C@H]1[C@H](OC)[C@@H](C)C(=O)N[C@@H](Cc1ccccc1)c1nccs1)OC)N(C)C(=O)[C@@H](NC(=O)C(C)(C)N)C(C)C (H-[Aib]V[Dil][Dolaproine]-Doe) | inactive | inactive |
| C=C(CO)C(=O)O[C@H]1CC(=C)[C@@H]2C[C@H](O)C(=C)[C@@H]2[C@H]2OC(=O)C(=C)[C@@H]21 | inactive | inactive |
| COc1cccc(CNc2ccc(S(=O)(=O)Nc3ccc4ccccc4c3)cc2)c1O | inactive | inactive |
| O=C(N[C@@H]1N=C(c2ccccc2F)c2cccc3c2N(CC3)C1=O)c1cc2ccccc2[nH]1 | inactive | inactive |
| Cc1c(P(=S)(c2ccccc2)c2ccccc2)c2ccccc2n1C | inactive | inactive |
| O=C1CCCC2=C1C(c1[nH]ncc1Cl)N=C(Nc1nc3ccc(F)cc3o1)N2 (configuration not stated) | inactive | inactive |
| CC(=O)OC[C@H](N)C(=O)c1ccccc1 | inactive | inactive |
| CCOc1ccc(CCNC(=O)c2cc3ccccc3n2Cc2cccc(C)n2)cc1OCC | inactive | inactive |
| C[C@H]1C/C=C/[C@H]2[C@@H]3O[C@]3(C)[C@@H](C)[C@H]3[C@H](Cc4ccccc4)NC(=O)[C@]32OC(=O)O/C=C/[C@@](C)(O)C1=O | inactive | inactive |
| CC[C@@H](C)[C@@H]1NC(=O)[C@@H]2CCCN2C(=O)[C@@H](CC(O)CCl)OC(=O)CCNC(=O)[C@H](C)N(C)C(=O)[C@H](C(C)C)N(C)C1=O (some centres not stated) (cyclo([NMeA][βAla][X5]P[aIle][NMeV])) | inactive | inactive |
| CCc1nn2c(=O)cc(N3CCN(C)CC3)nc2s1 | inactive | inactive |
| CCOc1ccc(CCNC(=O)c2cc3ccccc3n2Cc2cccc(C)c2)cc1OCC | inactive | inactive |
| C[C@]12CC[C@@H](O[C@@H]3O[C@H](CO)[C@@H](O)[C@H](O)[C@H]3O)C[C@@]1(O)CCC1C2CC[C@]2(C)[C@@H](C3=CC(=O)OC3)CC[C@]12O (some centres not stated) | inactive | inactive |
| CC(=O)O[C@H]1C[C@@H](C)O[C@H]2O[C@@H]3CC4CC[C@@H]5C(CC[C@]6(C)[C@@H](C7=CC(=O)OC7)CC[C@]56O)[C@@]4(C=O)C[C@H]3O[C@]21O (some centres not stated) | inactive | inactive |

Source: PubChem BioAssay (NCATS)
